Assay [1] is described as follows: qHTS for Inhibitors of the Aldehyde Dehydrogenase Family (ALDH1A2, ALDH1A3, ALDH2, ALDH3A1) (AID 2061307). Also: nearly all actives have a fitted effect of over 50% in size. As to Potency: test system not described further here; potency is read from the fitted curve at half-maximal effect. As to activity change, negative = inhibition: % is scaled to controls: 0 for no effect and ±100 for the full control effect. Background: Quantitative high-throughput screening tests each substance at several concentrations.
The target of assay [2] is Retinaldehyde dehydrogenase 3 (Homo sapiens) (UniProt P47895). Nature of the assay: qHTS for Inhibitors of the Aldehyde Dehydrogenase Family (ALDH1A3) Confirmatory screens (AID 2061311). Also: nearly all actives have a fitted effect of over 60% in size. Also: potency is read from the fitted curve at half-maximal effect. As to activity change, negative = inhibition: % is scaled to controls: 0 for no effect and ±100 for the full control effect.
Assay [3] addresses Retinal dehydrogenase 2 (Homo sapiens) (UniProt O94788). Nature of the assay: qHTS for Inhibitors of the Aldehyde Dehydrogenase Family (ALDH1A2) Confirmation screens (AID 2061314). Also: nearly all actives have a fitted effect of over 65% in size. Also: potency is read from the fitted curve at half-maximal effect.
For assay [4], the target named is Retinaldehyde dehydrogenase 3 (Homo sapiens) (UniProt P47895). The assay is described as follows: qHTS for Inhibitors of the Aldehyde Dehydrogenase Family (ALDH1A3) Primary screen (AID 2061315).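 Also: plate controls were DMSO vehicle for no effect and reference inhibitor for full effect.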
Assay [5] concerns the target Aldehyde dehydrogenase 1A1 (Homo sapiens) (UniProt P00352). The assay is described as follows: qHTS for Inhibitors of the Aldehyde Dehydrogenase Family (ALDH1A1) Confirmatory screens (AID 2061316). Also: nearly all actives have a fitted effect of over 65% in size. Also: potency is read from the fitted curve at half-maximal effect. As to activity change, negative = inhibition: % is scaled to controls: 0 for no effect and ±100 for the full control effect.

Molecules are shown by their SMILES. Records with an inconclusive call do not appear. Unmarked numbers belong to inactive results. Activity calls are given as the source filed them. Calls follow the shape of the dose curve; as a rule, active = well fitted inhibition curve with a large enough effect; inconclusive = small, poorly fitted or top-dose-only effect; inactive = no such curve, though single readings can be large or run the other way.

Take `O=C1Cc2cc(S(=O)(=O)N3CCN(c4ccc(F)cc4)CC3)ccc2N1`: the Potency entry in assay [1], in assay [2], in assay [3] and in assay [4] was “inactive” in each case.
For `CC(C)(C)c1ccc(S(=O)(=O)c2cnc(SCC(=O)Nc3ccc(F)c(Cl)c3)[nH]c2=O)cc1`, the Potency in assay [1] was 12.7 µM (active); in assay [3], 14.2 µM (active); in assay [5], 0.634 µM (active). Further, the Potency result in assay [2] and in assay [4] was “inactive” in each case.
Consider `COc1ccc(C(=O)N(Cc2ccco2)Cc2ccco2)c(O)c1`, for which the figures for the Potency in assay [1], in assay [3] and in assay [5] were 0.891 µM (active), 17.9 µM (active) and 7.12 µM (active), respectively. The Potency entry in assay [2] and in assay [4] was “inactive” throughout.
With `CCOC(=O)c1c(C)n(-c2ccccc2)c2ccc(OC(=O)c3ccccc3)cc12`, the Potency result in assay [1], in assay [2], in assay [3] and in assay [5] was “inactive” throughout.
As to `COc1cccc(S(=O)(=O)NC2CCN(C#N)C2)c1` (configuration not stated), the Potency entry in assay [1], in assay [2], in assay [4] and in assay [5] was “inactive” each time.
For `O=C(NCC(=O)N1CCN(Cc2ccccc2)CC1)c1cccc(-c2ccsc2)c1`, the Potency result in assay [1], in assay [2], in assay [3] and in assay [5] was “inactive” each time.
For the compound `COc1cccc(-c2cccc(C(=O)N3CCN(C(=O)c4ccc(C)cc4)CC3)c2)c1`, the Potency entry in assay [1], in assay [2] and in assay [3] was “inactive” in each case. For the same compound, the Potency in assay [5] was 8.14 µM (active).
As to `Cn1sc(=O)n(Cc2ccccc2)c1=O`, the Potency in assay [1] is 10.1 µM (active); in assay [2], 12.7 µM (active); in assay [3] it was 8.96 µM (active); in assay [5] it was 0.283 µM (active).
For `CC(=O)c1c(C)n(-c2ccc(C)cc2)c2ccc(OC(=O)COc3ccccc3)cc12`, in that order: “inactive”, “inactive”, “inactive” and “inactive”.
As for `C[C@@H](CO)Nc1cc2c(cc1[S+](=O)([O-])Nc1ccc(Cl)c(Cl)c1)CCC(=O)N2`, the Potency entry in assay [1], in assay [2], in assay [4] and in assay [5] was “inactive” throughout.
With `COc1cc(O)c(C(CC(=O)N2C[C@H](C)C[C@H](C)C2)c2ccc3c(c2)OCO3)c(OC)c1` (some centres not stated), the Potency entry in assay [1], in assay [2] and in assay [4] was “inactive” each time.
`Cc1ccc(-c2ccccc2C=O)c(C)c1`: the Potency result in assay [1], in assay [2], in assay [3] and in assay [5] was “inactive” throughout.
Take `O=C(CCC1CCCN(S(=O)(=O)c2ccccc2F)C1)NCCCN1CCOCC1` (configuration not stated): the Potency result in assay [1], in assay [2], in assay [3] and in assay [5] was “inactive” each time.
Regarding `Cc1ccc(CNc2ncnc3ccc(-c4oc(-c5ccccc5)nc4C)cc23)o1`, the Potency entry in assay [1] and in assay [4] was “inactive” throughout. Moreover, the Potency in assay [2] was 22.5 µM (active).
For the compound `CN1CCN(C(=O)c2cccc(-c3ccc(CNc4ccc(N5CCN(C(=O)OC(C)(C)C)CC5)cc4)o3)c2)CC1`, the Potency entry in assay [1], in assay [2] and in assay [4] was “inactive” in each case.
Regarding `CC(=O)N1CCN(c2ccc(NCc3ccc(Br)o3)cc2)CC1`, the Potency is 10.1 µM (active) in assay [1], 17.9 µM (active) in assay [2], 12.7 µM (active) in assay [3] and 10.1 µM (active) in assay [5].
For `Cc1ccc(-c2cccc(C=O)c2)c(C)c1`, the Potency result in assay [1], in assay [2], in assay [3] and in assay [5] was “inactive” in each case.
With `O=C(Nc1ncc(Cc2ccc(C(F)(F)F)cc2)s1)c1ccc(-c2ccccc2[N+](=O)[O-])o1`, the Potency is 12.7 µM (active) in assay [1], 11.3 µM (active) in assay [2], 25.2 µM (active) in assay [3] and 6.34 µM (active) in assay [5].
`Nc1cc(S(=O)(=O)N2CCN(S(=O)(=O)c3ccc4c(c3)OCCO4)CC2)ccn1`: the Potency entry in assay [1] and in assay [4] was “inactive” each time. Moreover, the activity change, negative = inhibition in assay [2] was -14.1% [at 0.022 µM].
Consider `N#CNC(=O)c1ccc(-n2cccc2/C=C2\NC(=O)N(CC(=O)Nc3ccc(F)cc3)C2=O)cc1`, for which the Potency in assay [1] was 4 µM (active). Besides, the Potency result in assay [2], in assay [4] and in assay [5] was “inactive” in each case.
For the compound `CN(C)c1ccc(-c2csc(N3CCC(C(N)=O)CC3)n2)cc1`, the Potency in assay [1] was 11.3 µM (active); in assay [2], 12.7 µM (active); in assay [3], 14.2 µM (active); in assay [5] it was 8.96 µM (active).
For `Cc1cccc(C(=O)NCc2nnc3cc(-c4nc(C)no4)ccn23)c1`, the Potency entry in assay [1], in assay [2], in assay [3] and in assay [5] was “inactive” throughout.
For `COc1ccc(-n2c(C)c(C(C)=O)c3cc(OC(=O)COc4ccccc4)ccc32)cc1`, the Potency entry in assay [1], in assay [2], in assay [3] and in assay [5] was “inactive” in each case.
In the case of `Cc1cc(NS(=O)(=O)c2ccc(Nc3nc(-c4ccc(C)c(C)c4)cs3)cc2)no1`, in assay [1], the Potency is 0.896 µM (active). Also, the Potency result in assay [2] and in assay [4] was “inactive” throughout.
For `CC(=O)c1c(C)n(-c2cccc(C)c2)c2ccc(OC(=O)COc3ccccc3)cc12`, the Potency entry in assay [1], in assay [2], in assay [3] and in assay [5] was “inactive” in each case.
With `Cc1ccc2nc3sc(C(=O)NC4CCC(O)CC4)cc3cc2c1` (configuration not stated), the results for the Potency in assay [1], in assay [2] and in assay [5] were 6.34 µM (active), 20.1 µM (active) and 12.7 µM (active), respectively. For the same compound, the Potency result in assay [4] was “inactive”.
In the case of `Cc1ccc(C(=O)NCC(c2ccc3c(c2)OCO3)N2CCN(c3ccc(F)cc3)CC2)cc1` (configuration not stated), the Potency result in assay [1], in assay [2], in assay [3] and in assay [5] was “inactive” each time.
With `O=C1Cc2cc(S(=O)(=O)N3CCN(c4ccc(Cl)cc4)CC3)ccc2N1`, the Potency entry in assay [1], in assay [2] and in assay [4] was “inactive” throughout.
Turning to `O=C(Cc1ccc(F)cc1)Nc1cccc(-c2nc3cccnc3s2)c1`, the Potency result in assay [1], in assay [2], in assay [3] and in assay [5] was “inactive” throughout.

The record behind these values is PubChem BioAssay (NCATS).
